Screen size: about 310,000 compounds; about 17,000 (5.5%) were called active. Not shown: some 11% with an inconclusive outcome. Calls follow the shape of the dose curve; as a rule, active = well fitted inhibition curve with a large enough effect; inconclusive = small, poorly fitted or top-dose-only effect, or effect the other way; inactive = no such curve, though single readings can be large or run the other way. The sample as a whole holds a higher share of actives than the screen did.
Biological target: Nuclear receptor ROR-gamma (Mus musculus) (UniProt P51450)
Experiment: qHTS for inhibitors of ROR gamma transcriptional activity; also: nearly all actives have a fitted effect of over 60% in size
Settings: Drosophila S2 Gal4-RORgamma UAS-luciferase reporter, 20 h; series mostly up to 53.6 µM; activity change, negative = inhibition: at the top concentration
Method in brief: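 Schneider cells (Drosophila), stable Gal4 DBD–ROR gamma + UAS-luc; 1 hr cmpd preincubation; Cu2+ induction 700 uM final; 20 hr ambient; luminescence.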
% is scaled to controls: 0 for no effect and ±100 for the full control effect; potency is read from the fitted curve at half-maximal effect.

Chain of Nuclear receptor ROR-gamma (Mus musculus) (P51450 whole entry, looked up): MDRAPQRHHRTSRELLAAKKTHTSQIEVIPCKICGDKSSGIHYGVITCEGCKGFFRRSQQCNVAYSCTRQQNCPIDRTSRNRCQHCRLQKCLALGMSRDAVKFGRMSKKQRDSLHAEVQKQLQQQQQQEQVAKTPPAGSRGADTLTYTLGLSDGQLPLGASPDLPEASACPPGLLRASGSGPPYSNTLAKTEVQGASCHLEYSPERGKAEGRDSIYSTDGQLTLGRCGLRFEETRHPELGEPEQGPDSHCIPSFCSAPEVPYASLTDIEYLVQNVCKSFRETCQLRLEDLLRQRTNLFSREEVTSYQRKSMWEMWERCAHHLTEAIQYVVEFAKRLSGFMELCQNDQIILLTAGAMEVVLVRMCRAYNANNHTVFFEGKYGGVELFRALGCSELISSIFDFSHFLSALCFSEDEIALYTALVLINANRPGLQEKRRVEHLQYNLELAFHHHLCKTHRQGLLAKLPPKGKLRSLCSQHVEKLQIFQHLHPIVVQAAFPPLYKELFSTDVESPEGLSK

Structure (SMILES) | activity change, negative = inhibition | Potency
Cc1nc(COc2cc3oc(=O)cc(C)c3cc2Cl)cs1 | -0.324% (inactive) | 
CCn1cc(CN2CCN(CC(C)(C)C)C(CCO)C2)c2ccccc21 (stereo not given) | -8% (inactive) | 
O=C(NCc1cccnc1)C12CC3CC(CC(C3)C1)C2 | 0.141% (inactive) | 
CCOc1ccc2[nH]c3nc(SCC(=O)NC4CCCC4)nnc3c2c1 | -11.8% (inactive) | 
O=C(CCc1nc2ccccc2c(=O)[nH]1)OCC(=O)c1cccc(Cl)c1 | -5% (inactive) | 
CC(C)c1ccc(NC(=O)Cn2ncc3ccccc32)cc1 | 26.2% (inactive) | 
CC(=O)NC(=S)Nc1ccc(NC(=O)c2cccnc2)cc1 | 28.8% (inactive) | 
COc1ccccc1OCc1nnc(SCC(N)=O)n1-c1ccccc1 | 7.44% (inactive) | 
C/C(=N\NC(=O)CNc1cccc2ccccc12)c1ccc(Br)s1 | -40.1% (inactive) | 
O=C(CCC1CCN(C(=O)c2cccc(Cl)c2F)CC1)Nc1ccccc1 | 2.14% (inactive) | 
O=C(Nc1cccc(NC(=O)c2ccc(Br)cc2)c1)c1ccccc1 | -13.1% (inactive) | 
COc1cccc(-n2cc(C(=O)O)c3ccccc3c2=O)c1 | -16.1% (inactive) | 
O=C(CN(C(=O)c1csnn1)c1cccc(Cl)c1)NC1CCCC1 | 0.687% (inactive) | 
CCn1c(CNS(=O)(=O)c2ccc(Cl)cc2)n[nH]c1=S | -10.8% (inactive) | 
S=C1SCN(CCN2CCOCC2)CN1Cc1ccccc1 | -38.9% (inactive) | 
CCCn1nnnc1NC(=O)COc1ccc(Cl)cc1C |  | 0.891 µM (active)
Cc1nc2ccc(S(=O)(=O)N(C)CC(=O)NC(C)c3ccccc3)cc2s1 (stereo not given) | 6.35% (inactive) | 
O=S(=O)(c1ccccc1)N(Cc1cccc(F)c1)c1ccccc1 | 2.19% (inactive) | 
COc1ccc(CCN(C)C(=O)C23CC4CC(CC(Cl)(C4)C2)C3)cc1OC | 12.2% (inactive) | 
CCCn1c(C2CCCN2c2nc(-c3ccc(OC)cc3)cs2)nc2ccccc21 (stereo not given) |  | 2 µM (active)
CCn1c(SCC(=O)NNC(=O)c2ccc(OC)cc2)nnc1C(C)C | -32.5% (inactive) | 
COc1ccc(-n2c(SCC(=O)OC(C)C)nnc2-c2ccccn2)cc1 | 8.58% (inactive) | 

Structure (SMILES) | activity change, negative = inhibition | Potency
COCCCC1CCN(C(=O)C2CCC(=O)N(C3CCCCCC3)C2)CC1 (stereo not given) | 1.67% (inactive) | 
COc1ccc(/C=C2\SC(=N)N(c3ccc(F)cc3)C2=O)cc1 | -15% (inactive) | 
COc1cccc(NC(=O)CN2CCN(CC(=O)Nc3ccccc3Cl)CC2)c1 | 7.2% (inactive) | 
S=C(c1ccc(-c2ccccc2)o1)N1CCCCC1 |  | 10 µM (active)
CCC(=O)c1cn(CCOc2ccccc2OC)c2ccccc12 | -12.4% [at 1.91 µM] (inactive) | 
OCCCN1c2ccccc2Nc2nnc(-c3ccccc3)cc21 |  | 10 µM (active)
CC(NC(=O)C(=O)NN=C1CCC(C(C)(C)C)CC1)c1ccccc1 (stereo not given) | -12.8% (inactive) | 
COC(=O)Cn1c(O)c(N=NC(=O)OC)c2ccccc21 | 7.4% (inactive) | 
CN(CC1CCCN(CCc2cccc(C(F)(F)F)c2)C1)C(=O)c1ccc2nc[nH]c2c1 (stereo not given) | -10.7% (inactive) | 
C[C@H](NC(=O)C1CC(=O)N(c2ccc3c(c2)OCO3)C1)C(=O)NCc1ccco1 (stereo not given in full) | -2.28% (inactive) | 
Cc1ccc2cc(C#N)c(NCCNC(=S)NCCCN3CCOCC3)nc2c1 | -78.1% (inactive) | 
COc1ccc(C(=O)Nc2ccc(NC(=O)C(C)C)nc2)cc1 | 2.2% (inactive) | 
CCOC(=O)C1(Cc2ccccc2C)CCCN(C(=O)c2ccc(COC)o2)C1 (stereo not given) | 21% (inactive) | 
C/C(=N\NC(=O)c1ccccc1F)c1ccccn1 |  | 0.631 µM (active)
CC(=O)c1c(O)cc2n(c1=O)-c1ccc(Cl)cc1C2(C)C |  | 10 µM (active)
CCOC(=O)c1cc2cc3ccccc3cc2oc1=O | 3.52% (inactive) | 
CCCc1nc2ccccc2c(=O)n1/N=C/c1ccc(O)c(O)c1 | -4.72% (inactive) | 
CC(C)n1c(O)c(N=Nc2ccccn2)c2ccccc21 |  | 8.91 µM (active)
COc1cc2c(cc1OC)CN(CC(=O)Nc1ccc(F)cc1)CC2 | -11.1% (inactive) | 
Cc1cccn2c(=O)c(/C=C(\C#N)C(N)=O)c(N3CCCCCC3)nc12 | 41.5% (inactive) | 
Cc1ccc(-c2csc(NNC(=O)c3ccccc3)n2)cc1 |  | 5.01 µM (active)
COC(=O)c1ccc(NC(=O)c2cc(Cl)ccc2OC)cc1 | 12.9% (inactive) | 

Structure (SMILES) | activity change, negative = inhibition | Potency
O=C(Cn1cnc2ccccc21)N/N=C/c1ccco1 |  | 12.6 µM (active)
CC(C)(C)n1nnnc1C(c1ccccc1F)N1CCN(C(=O)c2ccco2)CC1 (stereo not given) | 0.521% (inactive) | 
COc1ccc(NC(=S)NCCNC(C)=O)cc1 | 13.1% (inactive) | 
Cc1cccc(OCCC(=O)Nc2cc(S(=O)(=O)N3CCCCC3)ccc2N2CCOCC2)c1 | -0.287% (inactive) | 
CN(c1ccccc1)S(=O)(=O)c1cccc(NC(=O)Cc2c(F)cccc2Cl)c1 | 1.9% (inactive) | 
CCOC(=O)c1ccc(N2C(=O)CC(Sc3nc(O)c(CC)c(=O)[nH]3)C2=O)cc1 (stereo not given) | -0.429% (inactive) | 
CCOc1cc(/C=N/n2cnnc2)c(Br)cc1O |  | 7.08 µM (active)
CN(CCc1ccccn1)C1CCCN(S(=O)(=O)c2ccccc2Cl)C1 (stereo not given) | 0% (inactive) | 
COc1cc(OC)c(NC(=O)C2CCCN2C(=O)OCc2ccccc2)cc1Cl (stereo not given) | -3.37% (inactive) | 
COc1ccc(CN(C)C(=O)Cc2c[nH]c3ccccc23)c(OC)c1OC | 41% (inactive) | 
CC(=O)Nc1ccc(NC(=O)CN2CCCC(C)C2)c(Cl)c1 (stereo not given) | 27.2% (inactive) | 
CC(=O)Nc1ccc(-c2nc3ccccc3o2)cc1 | -26.3% (inactive) | 
C=CC(=O)c1ccc2ccccc2c1 |  | 0.631 µM (active)
Nc1nc(SCc2cccc(Br)c2)n[nH]1 | -10.9% (inactive) | 
CC(C)[C@@H](NC(=O)OC(C)(C)C)C(=O)NCC1CCC(C(=O)N[C@@H](Cc2ccccc2)C(=O)O)CC1 (stereo not given in full) | 10.4% (inactive) | 
COC(=O)c1ccc(S(=O)(=O)N2CCc3ccccc3C2)cc1 | 5.76% (inactive) | 
CCC(C)[C@H](NC(=O)N1c2ccccc2NC(=O)[C@@H]1C(C)C)C(=O)N[C@@H](Cc1ccccc1)C(=O)O (stereo not given in full) | -3.74% (inactive) | 
CCOc1ncccc1C(=O)OCc1cn2cc(Cl)ccc2n1 | 21.2% (inactive) | 
CCN(CC)c1ccc(/C=N/Nc2nc(C)cc(=O)[nH]2)cc1 | -32.5% (inactive) | 
CCCOc1ccc(Cc2c(O)nc(SC)[nH]c2=O)cc1C | 30.8% (inactive) | 
COc1ccc(-c2nnc3ccc(SCc4ccccc4)nn23)cc1 | 18.6% (inactive) | 
